The supplement of paper PMC10849652
Targets with a hit are over-represented here; the source holds about 7,900 in all. About 0.6% of all pairs of compound and target were hits. Values without a mark were called inactive.

Key:
Experiment in all cases: log2 fold change, soluble protein after heating vs DMSO (PISA); higher = thermal stabilisation; K562 cells, 10 uM, 30 min; active = over 0.2 and 3.5 SD of the protein, either way, in both replicates (recomputed)
saracatinib = compound: CN1CCN(CCOc2cc(OC3CCOCC3)c3c(Nc4c(Cl)ccc5c4OCO5)ncnc3c2)CC1 [saracatinib]
How it was run: (§1)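 Values are thermal stability changes relative to control samples and are taken from duplicates. They are stated as log2 fold changes. Before quantification by TMTpro 16plex LC-MS/MS with equalised channel sums, K562 cells at 2×10^6 cells/mL were treated with 10 μM compound for 30 min, heated in aliquots for 3 min across 48°C-58°C, pooled, extracted in PBS with 0.5% NP-40 at 4°C, and centrifuged at 21,000xg for 90 min to give the soluble supernatant.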

sotrastaurin = compound: CN1CCN(c2nc(C3=C(c4c[nH]c5ccccc45)C(=O)NC3=O)c3ccccc3n2)CC1 [sotrastaurin]
How it was run: as §1

alvocidib = compound: CN1CC[C@H](c2c(O)cc(O)c3c(=O)cc(-c4ccccc4Cl)oc23)[C@H](O)C1 [alvocidib]
How it was run: as §1

Tubastatin A = compound: CN1CCc2c(c3ccccc3n2Cc2ccc(C(=O)NO)cc2)C1 [Tubastatin A]
How it was run: as §1

[1] = compound: CNC(=O)C1=CC=CC=C1NC2=NC(=NC=C2Cl)NC3=C(C=C(C=C3)N4CCOCC4)OC
How it was run: as §1

defactinib = compound: CNC(=O)c1ccc(Nc2ncc(C(F)(F)F)c(NCc3nccnc3N(C)S(C)(=O)=O)n2)cc1 [defactinib]
How it was run: as §1

rucaparib = compound: CNCc1ccc(-c2[nH]c3cc(F)cc4c3c2CCNC4=O)cc1 [rucaparib]
How it was run: as §1

[2] = compound: CNc1nc(-c2ccc3c(N)n[nH]c3c2)cc(N2C[C@@H](C(=O)NC3CCCCC3)CC[C@H]2C)n1
How it was run: as §1

encorafenib = compound: COC(=O)N[C@@H](C)CNc1nccc(-c2cn(C(C)C)nc2-c2cc(Cl)cc(NS(C)(=O)=O)c2F)n1 [encorafenib]
How it was run: as §1

[3] = compound: COC(=O)[C@H](CCSC)NC(=O)C1=C(C=C(C=C1)NC[C@H](CS)N)C2=CC=CC=C2
How it was run: as §1

[4] = compound: COC1=CC=C(C=C1)CN2C=CC3=C2C=C(C=C3)C(=O)NO
How it was run: as §1

filanesib = compound: CON(C)C(=O)N1N=C(c2cc(F)ccc2F)S[C@@]1(CCCN)c1ccccc1 [filanesib]
How it was run: as §1

zotarolimus = compound: CO[C@H]1C[C@@H]2CC[C@@H](C)[C@@](O)(O2)C(=O)C(=O)N2CCCC[C@H]2C(=O)O[C@H]([C@H](C)C[C@@H]2CC[C@H](n3cnnn3)[C@H](OC)C2)CC(=O)[C@H](C)/C=C(\C)[C@@H](O)[C@@H](OC)C(=O)[C@H](C)C[C@H](C)/C=C/C=C/C=C/1C [zotarolimus]
How it was run: as §1

idasanutlin = compound: COc1cc(C(=O)O)ccc1NC(=O)[C@@H]1N[C@@H](CC(C)(C)C)[C@](C#N)(c2ccc(Cl)cc2F)[C@H]1c1cccc(Cl)c1F [idasanutlin]
How it was run: as §1

alisertib = compound: COc1cc(Nc2ncc3c(n2)-c2ccc(Cl)cc2C(c2c(F)cccc2OC)=NC3)ccc1C(=O)O [alisertib]
How it was run: as §1

[5] = compound: COc1cc2nc(-c3cc(F)ccc3O)nc(N[C@@H]3CNC[C@H]3C(C)(C)O)c2cc1OC
How it was run: as §1

gefitinib = compound: COc1cc2ncnc(Nc3ccc(F)c(Cl)c3)c2cc1OCCCN1CCOCC1 [gefitinib]
How it was run: as §1

[6] = compound: COc1cccc2cc(-c3nc([C@H]4CC[C@H](C(=O)O)CC4)n4ncnc(N)c34)[nH]c12
How it was run: as §1

lapatinib = compound: CS(=O)(=O)CCNCc1ccc(-c2ccc3ncnc(Nc4ccc(OCc5cccc(F)c5)c(Cl)c4)c3c2)o1 [lapatinib]
How it was run: as §1

pictilisib = compound: CS(=O)(=O)N1CCN(Cc2cc3nc(-c4cccc5[nH]ncc45)nc(N4CCOCC4)c3s2)CC1 [pictilisib]
How it was run: as §1

Sequence of UniProt Q16630 (Q16630 whole entry, looked up): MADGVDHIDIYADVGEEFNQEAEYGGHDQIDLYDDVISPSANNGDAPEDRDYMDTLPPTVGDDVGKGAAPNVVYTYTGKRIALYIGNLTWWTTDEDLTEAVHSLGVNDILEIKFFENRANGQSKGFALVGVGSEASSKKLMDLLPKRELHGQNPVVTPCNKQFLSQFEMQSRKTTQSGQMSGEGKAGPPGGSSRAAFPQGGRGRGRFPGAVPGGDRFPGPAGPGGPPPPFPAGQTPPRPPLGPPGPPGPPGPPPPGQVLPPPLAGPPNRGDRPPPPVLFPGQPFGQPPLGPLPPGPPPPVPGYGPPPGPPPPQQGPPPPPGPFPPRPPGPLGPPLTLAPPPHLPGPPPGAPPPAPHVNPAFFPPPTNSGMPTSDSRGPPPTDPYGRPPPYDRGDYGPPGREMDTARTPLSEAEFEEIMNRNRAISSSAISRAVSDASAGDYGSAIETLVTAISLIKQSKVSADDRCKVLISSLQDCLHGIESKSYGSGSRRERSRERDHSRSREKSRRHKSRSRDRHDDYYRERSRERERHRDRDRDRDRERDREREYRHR
Sequence of UniProt P19397 (P19397 whole entry, looked up): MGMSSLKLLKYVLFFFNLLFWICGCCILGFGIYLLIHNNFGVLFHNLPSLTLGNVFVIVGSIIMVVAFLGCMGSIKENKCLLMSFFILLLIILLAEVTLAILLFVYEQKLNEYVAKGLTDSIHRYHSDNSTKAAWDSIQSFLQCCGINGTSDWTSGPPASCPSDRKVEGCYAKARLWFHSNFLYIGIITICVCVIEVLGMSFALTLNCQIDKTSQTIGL
Sequence of UniProt Q96KA5 (Q96KA5 whole entry, looked up): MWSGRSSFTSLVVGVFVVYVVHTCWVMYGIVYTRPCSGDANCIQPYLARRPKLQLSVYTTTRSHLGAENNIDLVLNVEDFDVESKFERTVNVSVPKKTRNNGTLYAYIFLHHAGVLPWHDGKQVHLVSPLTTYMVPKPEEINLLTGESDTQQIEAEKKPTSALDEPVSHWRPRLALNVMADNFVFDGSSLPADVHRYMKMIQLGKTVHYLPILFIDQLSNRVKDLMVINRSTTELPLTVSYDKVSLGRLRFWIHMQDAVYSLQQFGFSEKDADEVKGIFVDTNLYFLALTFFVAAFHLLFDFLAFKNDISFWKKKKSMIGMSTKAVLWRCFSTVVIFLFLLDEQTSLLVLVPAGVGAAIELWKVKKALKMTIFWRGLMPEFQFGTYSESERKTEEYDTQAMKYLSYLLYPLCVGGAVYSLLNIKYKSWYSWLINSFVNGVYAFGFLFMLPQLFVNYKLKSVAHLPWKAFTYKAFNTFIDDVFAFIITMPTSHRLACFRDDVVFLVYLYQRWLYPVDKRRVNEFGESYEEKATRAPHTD
Sequence of UniProt P08962 (P08962 whole entry, looked up): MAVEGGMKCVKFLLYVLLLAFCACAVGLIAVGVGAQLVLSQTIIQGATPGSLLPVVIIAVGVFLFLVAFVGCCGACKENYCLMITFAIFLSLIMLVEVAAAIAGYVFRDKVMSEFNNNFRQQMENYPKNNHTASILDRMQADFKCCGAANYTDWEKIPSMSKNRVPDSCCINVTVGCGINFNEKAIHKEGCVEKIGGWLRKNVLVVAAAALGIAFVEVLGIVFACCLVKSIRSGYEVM
Sequence of UniProt O15234 (O15234 whole entry, looked up): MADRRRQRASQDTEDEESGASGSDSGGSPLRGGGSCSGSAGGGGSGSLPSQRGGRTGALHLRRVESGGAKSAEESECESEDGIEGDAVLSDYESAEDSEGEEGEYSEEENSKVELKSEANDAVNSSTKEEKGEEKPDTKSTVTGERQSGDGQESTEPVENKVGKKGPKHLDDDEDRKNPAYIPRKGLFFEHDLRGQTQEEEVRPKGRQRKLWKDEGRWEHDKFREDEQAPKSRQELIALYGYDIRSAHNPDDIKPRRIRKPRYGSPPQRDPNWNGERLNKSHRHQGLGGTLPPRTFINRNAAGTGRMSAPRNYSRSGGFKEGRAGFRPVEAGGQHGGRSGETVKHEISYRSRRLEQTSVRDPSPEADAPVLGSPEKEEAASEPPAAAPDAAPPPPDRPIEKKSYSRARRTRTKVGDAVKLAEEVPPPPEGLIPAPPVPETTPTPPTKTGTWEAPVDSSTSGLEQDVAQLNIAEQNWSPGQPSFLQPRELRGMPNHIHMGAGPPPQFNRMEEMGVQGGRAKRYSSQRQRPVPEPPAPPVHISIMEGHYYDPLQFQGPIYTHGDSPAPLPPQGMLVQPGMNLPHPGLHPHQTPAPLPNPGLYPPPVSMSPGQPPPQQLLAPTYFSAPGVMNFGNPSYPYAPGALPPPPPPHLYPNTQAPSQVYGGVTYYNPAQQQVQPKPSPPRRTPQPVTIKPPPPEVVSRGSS
Sequence of UniProt Q9NYV4 (Q9NYV4 whole entry, looked up): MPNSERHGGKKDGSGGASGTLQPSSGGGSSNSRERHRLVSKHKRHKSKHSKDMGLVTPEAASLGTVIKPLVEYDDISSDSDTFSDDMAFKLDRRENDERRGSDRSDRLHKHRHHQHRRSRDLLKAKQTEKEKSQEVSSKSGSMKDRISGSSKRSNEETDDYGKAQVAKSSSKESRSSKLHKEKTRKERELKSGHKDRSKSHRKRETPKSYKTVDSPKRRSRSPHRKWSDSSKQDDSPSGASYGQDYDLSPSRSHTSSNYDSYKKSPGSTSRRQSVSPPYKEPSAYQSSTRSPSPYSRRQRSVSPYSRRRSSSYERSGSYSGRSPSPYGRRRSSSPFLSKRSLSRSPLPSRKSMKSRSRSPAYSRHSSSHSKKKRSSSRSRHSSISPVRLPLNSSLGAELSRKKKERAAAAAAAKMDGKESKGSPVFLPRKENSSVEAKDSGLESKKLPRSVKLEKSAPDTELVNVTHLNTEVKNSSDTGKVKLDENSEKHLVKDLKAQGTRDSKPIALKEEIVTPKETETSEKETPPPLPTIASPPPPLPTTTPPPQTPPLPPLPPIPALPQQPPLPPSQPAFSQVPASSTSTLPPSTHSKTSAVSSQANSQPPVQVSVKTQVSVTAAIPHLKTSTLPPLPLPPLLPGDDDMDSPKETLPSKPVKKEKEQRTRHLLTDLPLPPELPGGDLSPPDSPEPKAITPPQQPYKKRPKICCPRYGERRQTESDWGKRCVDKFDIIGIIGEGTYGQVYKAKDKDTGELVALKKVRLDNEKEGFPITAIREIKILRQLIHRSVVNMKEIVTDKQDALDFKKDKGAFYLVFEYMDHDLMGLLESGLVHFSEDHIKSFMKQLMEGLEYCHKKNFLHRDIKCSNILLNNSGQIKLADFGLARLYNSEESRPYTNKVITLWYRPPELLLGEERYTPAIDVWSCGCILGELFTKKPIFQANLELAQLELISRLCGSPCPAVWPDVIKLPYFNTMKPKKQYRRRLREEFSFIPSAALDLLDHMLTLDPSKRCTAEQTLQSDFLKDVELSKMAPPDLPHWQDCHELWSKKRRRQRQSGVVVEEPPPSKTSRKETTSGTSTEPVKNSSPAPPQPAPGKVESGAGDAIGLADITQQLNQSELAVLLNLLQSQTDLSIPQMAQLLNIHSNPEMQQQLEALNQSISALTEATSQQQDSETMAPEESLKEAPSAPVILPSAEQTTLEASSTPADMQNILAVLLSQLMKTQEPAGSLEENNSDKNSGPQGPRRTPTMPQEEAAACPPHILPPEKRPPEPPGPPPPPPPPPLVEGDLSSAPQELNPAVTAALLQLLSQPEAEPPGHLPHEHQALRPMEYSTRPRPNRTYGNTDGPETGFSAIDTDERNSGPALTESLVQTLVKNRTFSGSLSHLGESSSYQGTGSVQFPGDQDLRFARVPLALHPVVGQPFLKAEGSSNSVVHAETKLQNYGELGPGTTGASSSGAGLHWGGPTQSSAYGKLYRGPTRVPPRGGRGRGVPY
Sequence of UniProt P51946 (P51946 whole entry, looked up): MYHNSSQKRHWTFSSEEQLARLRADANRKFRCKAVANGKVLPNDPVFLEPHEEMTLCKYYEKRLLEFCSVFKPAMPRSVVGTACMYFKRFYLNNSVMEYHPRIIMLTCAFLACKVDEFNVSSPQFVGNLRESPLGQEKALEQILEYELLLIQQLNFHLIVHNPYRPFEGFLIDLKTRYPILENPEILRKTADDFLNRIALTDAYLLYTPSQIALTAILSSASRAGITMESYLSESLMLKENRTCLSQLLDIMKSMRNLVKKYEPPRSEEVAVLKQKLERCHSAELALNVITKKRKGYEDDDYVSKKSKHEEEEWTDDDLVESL
Sequence of UniProt P42574 (P42574 whole entry, looked up): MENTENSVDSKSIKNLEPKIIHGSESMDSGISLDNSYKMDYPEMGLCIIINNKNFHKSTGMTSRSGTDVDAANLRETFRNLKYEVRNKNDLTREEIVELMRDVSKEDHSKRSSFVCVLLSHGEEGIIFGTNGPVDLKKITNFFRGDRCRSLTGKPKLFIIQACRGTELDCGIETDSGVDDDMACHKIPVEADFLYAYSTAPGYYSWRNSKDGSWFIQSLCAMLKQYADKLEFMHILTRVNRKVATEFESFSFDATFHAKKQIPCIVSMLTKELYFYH
Sequence of UniProt Q01459 (Q01459 whole entry, looked up): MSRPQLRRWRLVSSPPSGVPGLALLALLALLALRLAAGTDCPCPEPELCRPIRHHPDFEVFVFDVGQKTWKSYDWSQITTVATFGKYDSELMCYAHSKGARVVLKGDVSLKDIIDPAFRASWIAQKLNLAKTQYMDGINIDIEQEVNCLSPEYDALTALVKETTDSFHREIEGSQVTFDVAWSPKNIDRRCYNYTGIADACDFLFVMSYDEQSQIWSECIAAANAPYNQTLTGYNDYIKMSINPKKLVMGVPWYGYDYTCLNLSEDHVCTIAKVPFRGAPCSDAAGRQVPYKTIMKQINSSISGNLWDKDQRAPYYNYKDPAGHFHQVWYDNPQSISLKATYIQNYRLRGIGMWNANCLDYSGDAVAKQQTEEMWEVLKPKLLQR
Sequence of UniProt P48509 (P48509 whole entry, looked up): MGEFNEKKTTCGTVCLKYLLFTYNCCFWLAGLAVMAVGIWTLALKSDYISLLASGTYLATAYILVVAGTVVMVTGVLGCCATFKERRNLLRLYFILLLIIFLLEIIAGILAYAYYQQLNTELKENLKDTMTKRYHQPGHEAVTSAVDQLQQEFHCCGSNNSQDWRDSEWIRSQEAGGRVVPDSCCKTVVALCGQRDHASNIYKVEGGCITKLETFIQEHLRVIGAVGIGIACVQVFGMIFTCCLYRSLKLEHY

Target | log2 fold change (saracatinib) | log2 fold change (sotrastaurin) | log2 fold change (alvocidib) | log2 fold change (Tubastatin A) | log2 fold change [1] | log2 fold change (defactinib) | log2 fold change (rucaparib) | log2 fold change [2] | log2 fold change (encorafenib) | log2 fold change [3] | log2 fold change [4] | log2 fold change (filanesib) | log2 fold change (zotarolimus) | log2 fold change (idasanutlin) | log2 fold change (alisertib) | log2 fold change [5] | log2 fold change (gefitinib) | log2 fold change [6] | log2 fold change (lapatinib) | log2 fold change (pictilisib)
CLPTM1L (UniProt Q96KA5) | 0.11 | -0.013 | 0.008 | -0.008 | -0.057 | -0.042 | -0.011 | -0.099 | 0.021 | 0.043 | -0.053 | -0.114 | -0.095 | -0.141 | -0.032 | -0.08 | -0.007 | 0.065 | -0.02 | 
CCNH (UniProt P51946) | 0.094 | -0.019 | -0.014 | -0.001 | -0.037 | -0.037 | 0.036 | -0.044 | -0.031 | 0.033 | 0.043 | 0.005 | -0.044 | 0.018 | -0.011 | 0.026 | -0.03 | -0.002 | 0.023 | 0.007
CLPX (UniProt O76031) | 0.014 | 0.014 | 0.039 | 0.025 | -0.016 | -0.027 | 0.034 | -0.038 | -0.013 | -0.01 | 0.077 | -0.07 | -0.052 | -0.007 | -0.026 | -0.017 | 0.019 | 0.021 | 0.014 | 
CLTB (UniProt P09497) | 0.064 | 0.017 | 0.078 | -0.019 | -0.034 | 0.063 | -0.039 | -0.009 | -0.014 | 0.031 | 0.263 (active) | -0.053 | -0.006 | -0.02 | -0.106 | 0 | 0.017 | 0.028 | -0.014 | 
COMMD2 (UniProt Q86X83) | -0.17 | 0.043 | -0.078 | 0.179 | 0.411 (active) | -0.088 | 0.034 | 0.039 | -0.005 | 0.012 | -0.039 | 0.058 | 0.124 | -0.058 | -0.126 | 0.076 | 0.018 | 0.001 | 0.02 | 0.007
CD53 (UniProt P19397) | -0.22 | 0.087 | -0.06 | 0.009 | -0.21 | -0.069 | -0.032 | 0.125 | -0.006 | 0.051 | -0.1 | 0.025 | -0.022 | 0.084 | -0.04 | 0.154 | 0.053 | 0.102 | -0.208 | 0.276
CDK12 (UniProt Q9NYV4) | -0.113 | -0.406 | 0.122 | 0.165 | -0.309 | -0.052 | 0.072 | 0.003 | 0.09 | 0.157 | -0.019 | 0.463 | -0.072 | 0.303 | 0.062 | -0.226 | 0.005 | -0.03 | 0.134 | -0.018
CASP3 (UniProt P42574) | 0.107 | 0.048 | 0.005 | 0.066 | -0.024 | -0.002 | -0.062 | 0.001 | -0.014 | -0.004 | 0.004 | -0.002 | 0.029 | 0.072 | -0.103 | 0.025 | 0.002 | -0.018 | 0.017 | 0.006
CPSF6 isoform 2 (UniProt Q16630) | -0.014 | 0.031 | -0.128 | 0.015 | -0.217 | -0.009 | 0.016 | 0.008 | -0.043 | 0.007 | -0.03 | 0.036 | 0.016 | 0.034 | -0.046 | 0.063 | 0.023 | 0.025 | -0.016 | 0.055
CPSF7 isoform 3 (UniProt Q8N684) | 0.006 | 0.026 | -0.018 | 0.032 | -0.071 | 0.014 | 0.033 | -0.014 | -0.014 | -0.044 | 0.018 | 0.018 | 0.033 | -0.003 | -0.074 | 0.065 | 0.029 | -0.016 | 0.013 | 0.12
CTBS (UniProt Q01459) | 0.081 | -0.245 | 0.029 | 0.038 | 0.023 | -0.082 | 0.055 | -0.132 | -0.093 | -0.038 | -0.006 | -0.038 | 0.002 | 0.018 | -0.032 | 0.026 | 0.01 | 0.055 | 0.004 | -0.068
CD63 (UniProt P08962) | 0.021 | 0.017 | 0.01 | -0.005 | 0 | -0.006 | -0.018 | -0.01 | 0.049 | 0.015 | -0.053 | -0.336 (active) | -0.01 | -0.051 | -0.069 | -0.031 | -0.076 | 0.096 | -0.002 | 0.032
CASC3 (UniProt O15234) | -0.015 | 0.067 | 0.6 (active) | -0.06 | 0.021 | 0.323 | 0.158 | -0.126 | -0.089 | 0.073 | 0 | 0.17 | -0.105 | 0.038 | -0.051 | 0.16 | 0 | -0.105 | -0.077 | -0.066
CETN2 (UniProt P41208) | 0.095 | 0.077 | -0.013 | -0.128 | -0.03 | -0.054 | 0.031 | 0.058 | -0.079 | 0.06 | -0.114 | 0.225 | -0.067 | 0.042 | -0.112 | 0.141 | 0.019 | 0.028 | -0.207 | 0.028
CD151 (UniProt P48509) | 0.045 | 0.116 | -0.049 | -0.012 | 0.092 | -0.065 | -0.097 | 0.03 | 0.031 | 0.001 | -0.045 | 0.108 | -0.048 | -0.12 | 0.075 | 0.111 | 0.001 | -0.024 | 0.012 | 0.116
CHD4 isoform 2 (UniProt Q14839) | -0.006 | -0.25 | -0.135 | 0.03 | 0 | -0.247 | 0.043 | 0.041 | 0.133 | 0.017 | 0.04 | 0.079 | 0.019 | 0.045 | 0 | -0.099 | 0.055 | -0.097 | 0.013 | -0.028
